From PubChem BioAssay (NCATS)
Results filed as inconclusive are left out. Values without a mark were called inactive. Calls of active or inactive are those of the source. Unless noted, calls follow the shape of the full dose curve.

Molecular target: Estrogen receptor (Homo sapiens) (UniProt P03372)
Experiment: qHTS assay for small molecule antagonists of estrogen receptor alpha signaling (AID 588513; active = well fitted curve in the direction sought with a large enough effect in the signal ratio, with a control signal flat, not every such curve was filed as active; the % refers to the signal ratio; also: % is scaled to controls: 0 for no effect and ±100 for the full control effect)
Settings: ER-alpha-UAS-bla HEK293, beta-lactamase ratio, antagonist mode; series mostly up to 76.9 µM; activity, negative = inhibition: at the top concentration
Summary of the method: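 Fluorescence from CCF4 substrate after 2 h at room temperature gave reporter activity; cells had been exposed to compound and 0.5nM 17-beta-estradiol for 18 h at 37 C. Hill-equation fitting yielded IC50 and maximal response.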

Chain of Estrogen receptor (Homo sapiens) (P03372 whole entry, looked up): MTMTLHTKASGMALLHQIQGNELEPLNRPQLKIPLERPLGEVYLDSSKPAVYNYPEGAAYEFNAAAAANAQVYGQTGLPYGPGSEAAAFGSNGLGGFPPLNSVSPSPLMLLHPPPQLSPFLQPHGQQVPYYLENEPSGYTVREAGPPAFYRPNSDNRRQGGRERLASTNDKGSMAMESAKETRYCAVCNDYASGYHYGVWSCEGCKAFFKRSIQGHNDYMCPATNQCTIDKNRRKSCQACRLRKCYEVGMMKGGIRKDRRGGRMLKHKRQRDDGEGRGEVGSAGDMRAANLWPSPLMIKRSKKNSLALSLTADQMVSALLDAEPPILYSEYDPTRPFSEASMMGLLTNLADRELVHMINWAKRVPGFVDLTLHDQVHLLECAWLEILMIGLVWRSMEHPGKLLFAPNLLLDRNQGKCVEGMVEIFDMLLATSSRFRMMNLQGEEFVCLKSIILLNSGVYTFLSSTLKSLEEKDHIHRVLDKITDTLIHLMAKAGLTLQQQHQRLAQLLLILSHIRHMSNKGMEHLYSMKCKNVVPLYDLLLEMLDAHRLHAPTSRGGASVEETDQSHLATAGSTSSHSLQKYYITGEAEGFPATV

SMILES	activity, negative = inhibition [%]	outcome
COc1cc(OC)c(OC)cc1C=O	14.9	–
CCOC(=O)CC(SP(=S)(OC)OC)C(=O)OCC (stereo not drawn)	–	inactive
O=C(Oc1ccccc1)c1ccccc1O	-13.2	–

Molecular target: Estrogen receptor (Homo sapiens) (UniProt P03372)
Experiment: qHTS assay for small molecule agonists of estrogen receptor alpha signaling (AID 588514); also: nearly all actives have a fitted effect of over 70% in size; also: potency is read from the fitted curve at half-maximal effect;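 as to activation: 0% = vehicle only and 100% = reference agonist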
Settings: ER-alpha-UAS-bla HEK293, beta-lactamase ratio, 18 h; series mostly up to 76.8 µM; activation: at the top concentration
Summary of the method: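 Reporter-gene assay. […] controls beta-lactamase in HEK 293 GripTite cells; after 18 hrs with compound, CCF4 substrate is added for 2 hrs and fluorescence is read.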

SMILES	Potency	activation [%]
C[C@]12CCC(=O)C=C1CC[C@@H]1[C@@H]2CC[C@@]2(C)[C@H]1CC[C@]2(C)O	12.6 µM (active)	–
CC1(C)C(C=C(Cl)Cl)C1C(=O)OC(C#N)c1cccc(Oc2ccccc2)c1 (stereo not drawn)	–	-3.83
COc1cc(OC)c(OC)cc1C=O	–	-10.3
CCOC(=O)CC(SP(=S)(OC)OC)C(=O)OCC (stereo not drawn)	inactive	–
COP(=S)(OC)Oc1cc(Cl)c(Cl)cc1Cl	–	1.19
